Each structure is given as a SMILES string. The campaign covered roughly 1,600 compounds. About 20 (1%) showed an effect of 50% or more. Only a selection was taken, and strong results are over-represented in it overall.

The assay relates to T1, E. coli pLC1021 (luc-trpAt trans-translation reporter).
T1 construct: pLC1021 luc-trpAt reporter strain
More on the design: species or system Escherichia coli pLC1021; luc-trpAt non-stop luciferase reporter; luminescence rises when trans-translation is inhibited; normalized to KKL-35 and DMSO. The settings on record: reporter signal, KKL-35 = 100%; rise means trans-translation inhibition; 2 h, 20 µM. Here is the method:
The luciferase screen was performed as previously described ([16]). […] 48 µL of cells was transferred to white 96-well plates, and 2 µL DMSO or 20 µM compound, or 20 µM KKL-35 was added. Plates were sealed with adhesive film, vortexed gently to mix, and incubated at room temperature for 2 h. 50 µL Bright-Glo reagent (Promega, Madison, WI) was added to each well, and the plates were sealed with adhesive film, vortexed vigorously, and incubated for an additional 10 min at room temperature. Luminescence was measured at 560 nm using a SpectraMax i3 microplate reader and readings for each plate were normalized to the average of three KKL-35-treated wells (positive control) and three DMSO-treated wells (negative control) within the plate to correct for plate-to-plate and day-to-day variations. Results from at least two biological repeats were averaged, and GraphPad Prism was used to plot the data. We screened a library of 1,601 anti-tubercular small molecules for their ability to inhibit trans-translation using a luciferase reporter in Escherichia coli. In this luc-trpAt reporter, the firefly luciferase gene has a trpA transcriptional terminator before the stop codon, such that luciferase is translated from a non-stop mRNA ([16]). When trans-translation is active, the luciferase will be tagged and degraded, but when trans-translation is inhibited, active luciferase will accumulate, resulting in a luminescent signal when luciferin is added. Luciferase activity was measured after growth in the presence of compounds from the library at 20 µM, using the known trans-translation inhibitor KKL-35 as a positive control (Fig. 1A) ([16], [17]). Compounds with activity one standard deviation above the median were scored as positive (Fig. S1 and Table S1).
As for `CCOC(=O)c1ccc(NC(=O)c2ccc(C)s2)cc1` [KKL-0584], the “% activation” value is listed as 0%.

In the case of `CN(Cc1ccc(Cl)cc1)C(=O)CCc1nc2ccccc2oc1=O` [KKL-1749], the “% activation” value is 0%. As for `COc1cccc(-c2cc(CC3(O)CCN(Cc4[nH]c5ccc(C)cc5c4C)CC3)on2)c1` [KKL-0315], the figure is 0%; as for `CCCc1cc2c(=O)c(-c3ccc4c(c3)OCCCO4)coc2cc1OCC(=O)OCC` [KKL-1419], 0%; as for `O=C(C=Cc1cccs1)N1CCN(Cc2ccc(Br)s2)CC1` [KKL-1861], 0%. On to `CCN1CCN(c2cc3c(cc2F)c(=O)c(C(=O)O)cn3C2CC2)CC1` [KKL-0903], for which the “% activation” value was 6%. Then `O=C(c1ccc(Cl)cc1)c1ccc(CSc2nnc(-c3ccccc3)o2)o1` [KKL-1212], with 0%.

Consider `Cc1cc(Nc2ccccc2)n(-c2nc3ccccc3[nH]2)n1` [KKL-0835], for which the “% activation” value came out at 21%. For the compound `Cc1ccc(C(=O)NC(=S)Nc2ccc(S(=O)(=O)NC(C)C)cc2)cc1Br` [KKL-0593], the “% activation” value was determined as 0%. As for `O=C(Nc1nc(-c2ccccn2)cs1)c1ncc(Cl)c(Cl)c1Cl` [KKL-0390], the “% activation” value stood at 10%.

With `Cc1ccc(-n2cc(CNCCCn3ccnc3)c(-c3cccc(C)c3)n2)cc1` [KKL-0662], the “% activation” value is 0%. Then `O=C(C=Cc1ccco1)N1CCN(Cc2ccc3c(c2)OCO3)CC1` [KKL-1821], with 0%. As for `Fc1cccc(Oc2cc(C3CCCNC3)nc(-c3ccncc3)n2)c1` (stereo not drawn) [KKL-1670], the figure is 3%. As for `CN(C)S(=O)(=O)c1ccc(C(=O)Nc2nnc(-c3ccc(Cl)s3)o2)cc1` [KKL-1747], the “% activation” value came out at 1%. As for `Cc1nn(-c2ccc(F)cc2)c2nc(O)c(CNCc3ccccc3F)cc12` [KKL-0342], the figure is 0%; as for `Cc1ccc(Cl)cc1N=C1C=C(NS(=O)(=O)c2cccs2)c2ccccc2C1=O` [KKL-1115], 0%; as for `CCCCc1cccc(C(=O)Nc2nnc(S(=O)(=O)CCCC)s2)n1` [KKL-1853], 6%. Then `N#Cc1cc(Oc2ccc(OCc3ccccc3)cc2)c([N+](=O)[O-])cc1C#N` [KKL-0738], with 5%; and `O=C(CSc1ccccc1)Nc1ccc(-c2nc3ccccc3c(=O)o2)cc1` [KKL-0595], with 1%; and `COc1cccc(O)c1CN1CCC(C(=O)Nc2ccc(-c3cccc(C)c3)cc2)CC1` [KKL-0508], with 0%.

Take `COc1ccc(C(=O)NC(=S)Nc2ccc(N3CCCCC3)cc2)cc1OC` [KKL-1472]: the “% activation” value is on record as 0%. As for `CSc1ncc(C(=O)NC2(c3ccccc3)CCCC2)cn1` [KKL-0465], the figure is 0%; as for `Cc1ccc(NC(=O)C(Cl)Cl)cc1[N+](=O)[O-]` [KKL-1373], 4%; as for `Cc1nc(-c2ccccc2Br)cc([C@H]2CN3CC[C@H]2C[C@@H]3CNC(=O)c2ccc(C(C)(C)C)cc2)n1` [KKL-1598], 0%. With `CC(C)c1noc(N2CCC(C(C)Oc3cnc(-c4ccc(S(C)(=O)=O)c(F)c4)cn3)CC2)n1` (centres unmarked) [KKL-1810], the “% activation” value is on record as 0%.

Consider `Cc1ccc(-n2cc(CN(C)Cc3cc(C)[nH]n3)c(-c3ccc(F)cc3)n2)cc1` [KKL-0319], for which the “% activation” value was 0%.

Turning to `Cc1ccc2nc(C(F)(F)F)c(C(=O)NCc3cc(Cl)cc(Cl)c3)n2c1` [KKL-1785], the “% activation” value came to 16%. As for `O=C(Oc1c(Cl)cc(Cl)c2cccnc12)c1ccco1` [KKL-1639], the figure is 0%; as for `O=[N+]([O-])c1cc(O)c2ncccc2c1` [KKL-0003], 46%. Take `C#CCOc1cccc(CN2CCn3cccc3C2CC)c1` (centres unmarked) [KKL-0516]: the “% activation” value came to 0%. As for `Cc1nc(C2CCNCC2)ncc1-c1nc(N2CCCCCC2)ncc1-c1ccc(F)cc1` [KKL-0335], the figure is 0%; as for `CCCOC(=O)CSc1nnc(-c2cc(OC)c(OC)c(OC)c2)o1` [KKL-1095], 0%; as for `CCc1ccc(C2CC(C(F)(F)F)n3ncc(C(=O)NCc4cccs4)c3N2)cc1` (centres unmarked) [KKL-1779], 0%. As for `Cc1oc(-c2ccc3ccccc3c2)nc1CN1CCN(c2cnccn2)CC1` [KKL-0659], the figure is 0%; as for `O=C(CNCCN1CCOCC1)Nc1sc2c(c1C(=O)Nc1ccccc1)CCC2` [KKL-1074], 2%; as for `CC12CC3CC(C)(C1)CC(CNCc1ccccc1O)(C3)C2` [KKL-1484], 3%. As for `CCC(OC(C)=O)c1ccc(OC(C)=O)c(OC)c1` (centres unmarked) [KKL-0758], the figure is 7%.

Regarding `Cc1sc2nc(C(C)C)n(C3CCN(C(=O)c4ccncc4)CC3)c(=O)c2c1C` [KKL-0464], the “% activation” value worked out at 14%. With `O=C(Cc1ccc(F)cc1)Nc1nc(-c2ccccn2)cs1` [KKL-1688], the “% activation” value turned out to be 13%. `CC(=O)NC(=S)NNC(=O)c1ccc(-c2ccccc2)cc1` [KKL-0063]: the “% activation” value is given as 99%. Turning to `CN(CC1Cc2ccccc2CN1C)C(=O)c1cc(COc2cncc(Cl)c2)on1` (centres unmarked) [KKL-1186], the “% activation” value was found to be 0%. Turning to `COc1ccc(Nc2nc(NC3CCNC3)nc3cc[nH]c(=O)c23)cc1CC(=O)c1ccccc1` (stereo not drawn) [KKL-1883], the “% activation” value is on record as 335%.

Take `Cc1ccc(-n2cc(CNC(C)c3csc(C)n3)c(-c3cccc(C)c3)n2)cc1` (stereo not drawn) [KKL-0500]: the “% activation” value is reported as 0%.

Consider `COc1ccc(CNCc2cn(-c3cccc(F)c3)nc2-c2ccc(C)o2)cc1` [KKL-0321], for which the “% activation” value turned out to be 0%.

Values taken from paper PMC12548414.
